PPC-1+TRAIL kill = compounds killing PPC-1 cancer cells with TRAIL present (potentiator screen, no TRAIL-free arm); PPC-1 cells + TRAIL, ATPLite viability luminescence; cell killing (% activity), % at 4 µM or 5 µM; 220,000 compounds, 0.41% hits; AID 1443;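 active = cell killing above 50% in the first pass at 4 µM, then a duplicate retest at 5 µM averaging 50% or more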
TRAIL sens C8 = sensitizes caspase-8 expressing cells to TRAIL | NB7+C8 cells + TRAIL, ATPlite viability luminescence | inhibition (viability loss, TRAIL sensitization), % at 10 µM | 360,000 compounds, 1% hits | AID 624354;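 active = compounds causing at least 50% loss of cell viability in the single-dose screen, relative to plate controls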
SENP6 inh = blocks the human protease SENP6; Q9GZR1; Recombinant SENP6 catalytic domain, aminoluciferin luminescence; inhibition, % at 10 µM; 330,000 compounds, 1.8% hits;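 active = inhibition above about 50% at the single tested dose, limit read from the data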
SENP8 block-1 = blocks the human protease SENP8. AID 2540. 330,000 compounds, 1.2% hits. Q96LD8. purified SENP8, Z-RLRGG-aminoluciferin cleavage, luminescence. inhibition, % at 10 µM; in the data active = inhibition above about 50%
Target sequence (Q96LD8 whole entry, looked up): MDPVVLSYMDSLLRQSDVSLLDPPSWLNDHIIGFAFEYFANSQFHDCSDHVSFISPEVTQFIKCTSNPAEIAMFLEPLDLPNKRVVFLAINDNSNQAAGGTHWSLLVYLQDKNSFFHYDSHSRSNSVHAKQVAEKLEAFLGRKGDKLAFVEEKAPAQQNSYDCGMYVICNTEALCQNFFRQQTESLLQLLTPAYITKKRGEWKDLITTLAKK
SENP7 block = blocks the human protease SENP7 | Q9BQF6 | recombinant SENP7, Z-RLRGG-aminoluciferin luminescence, 40 min | inhibition, % at 5 µM | 330,000 compounds, 1.5% hits;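 active = inhibition above about 50% at the single test dose, limit read from the data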
SENP8 block-2 = blocks human SENP8 cleavage of Nedd8 substrate; 360,000 compounds, 0.64% hits; Q96LD8; inhibition, % at 20 µM; recombinant SENP8, Nedd8 substrate fluorescence; AID 602440; in the data active = inhibition mostly above about 40%, no sharp cut-off; inactive = mostly below about 27%
SENP8 inh conf = confirmation of human SENP8 protease inhibitors; shares compounds with SENP8 block-2; purified SENP8, Nedd8-AMC/pro-Nedd8 cleavage fluorescence, 30 min; inhibition, % at 25 µM; 1,400 compounds, 15% hits; in the data active = inhibition mostly above about 39%, no sharp cut-off; inactive = mostly below about 34%
Large screens that a line does not name were inactive (follow-up assays come after a bar, where shown). Only some compounds are listed: those with a hit (about 3% of all), similar ones and a draw of the others.

Cc1ccc(-n2[nH]c(C)c(/C=N/Nc3ccc([N+](=O)[O-])cc3[N+](=O)[O-])c2=O)cc1	SENP8 block-2 80 | SENP8 inh conf inactive
C[C@H](CO)N1C[C@H](C)[C@H](CN(C)C(=O)Cc2cccnc2)Oc2ncc(Br)cc2C1=O	none (no result: PPC-1+TRAIL kill, SENP6 inh, SENP8 block-1, SENP7 block)
COc1ccc(CCN2CC(C(=O)NCCCc3ccncc3)CCC2=O)cc1 (centres undefined)	none (no result: PPC-1+TRAIL kill, SENP6 inh, SENP8 block-1, SENP7 block)
Cc1ccc(NC(=O)NC2(C(=O)NCc3ccco3)CCCCC2)cc1	SENP8 block-2 40 | SENP8 inh conf inactive
O=C1C2CCCCC2C(=O)N1c1ccc(NC2CCN(Cc3ccccc3)CC2)c([N+](=O)[O-])c1 (centres undefined)	SENP8 block-2 44 | SENP8 inh conf inactive
Cc1ccc(S(=O)(=O)N2[C@@H](CO)CO[C@H]2CC(=O)c2cccc3ccccc23)cc1	none (no result: PPC-1+TRAIL kill, SENP6 inh, SENP8 block-1, SENP7 block)
CCCNC(=O)CN(C)C(=O)c1n[nH]c2ccccc12	SENP8 block-2 43 | SENP8 inh conf inactive
Nc1ccccc1O	SENP8 block-2 58 (no result: PPC-1+TRAIL kill) | SENP8 inh conf inactive
O=C(Nc1c(-c2ccccc2)[nH][nH]c1=O)c1cccc(C(F)(F)F)c1	SENP8 block-2 49 (no result: PPC-1+TRAIL kill, SENP6 inh, SENP8 block-1, SENP7 block) | SENP8 inh conf inactive
O=C(Nc1c(-c2ccc(Cl)cc2)[nH][nH]c1=O)c1ccc(Br)cc1	SENP8 block-2 43 (no result: PPC-1+TRAIL kill, SENP6 inh, SENP8 block-1, SENP7 block) | SENP8 inh conf inactive
CCOC(=O)N1CCN(C(=O)COC(=O)CNC(=O)c2ccc(C)cc2)CC1	SENP8 block-2 43 (no result: PPC-1+TRAIL kill) | SENP8 inh conf inactive
O=C(O/C(=C/c1ccccc1)C(F)(F)F)c1ccccc1	none (no result: PPC-1+TRAIL kill, SENP6 inh, SENP8 block-1, SENP7 block)
O=C(OCc1nnc(-c2ccccc2)o1)C1CC(=O)N(CCc2ccccc2)C1 (centres undefined)	none (no result: PPC-1+TRAIL kill)
Cc1cccc(-n2ncc3c(=O)[nH]c(SCC(=O)NCCC4=CCCCC4)nc32)c1	none (no result: PPC-1+TRAIL kill)
CC(NC(=O)c1ccc(Cn2cc([N+](=O)[O-])cn2)o1)c1ccccc1 (centres undefined)	SENP8 block-2 50 | SENP8 inh conf inactive
CC1CCc2nc(NC(=O)Nc3ccc4c(c3)OCO4)sc2C1 (centres undefined)	SENP8 block-2 42 | SENP8 inh conf inactive
Nc1ccc2nc(-c3cccnc3)[nH]c2c1	none
CC(C)N1C(=O)CCC1C(=O)N1CCCc2ccccc21 (centres undefined)	SENP8 block-2 41 | SENP8 inh conf 67
CCOc1ccc(N=Nc2c(=O)[nH]n3c(=O)c4c([nH]c23)CCCC4)cc1	SENP8 block-2 54 | SENP8 inh conf inactive
Cc1ccc(CN=Cc2[nH]c3ccc(Br)c(Cl)c3c2O)cc1	SENP8 block-2 44 | SENP8 inh conf inactive
CCc1nc2ccccc2c(C(=O)OCCN2C(=O)c3ccccc3C2=O)c1C	SENP8 block-2 42 | SENP8 inh conf inactive
Brc1ccc(-c2noc(C3CCCCC3)n2)cc1	none
C=CCn1c(C)cc(C(=O)COC(=O)COc2ccccc2C#N)c1C	none
O=[N+]([O-])c1ccc(C=NN2CCOCC2)s1	SENP8 block-2 48 (no result: PPC-1+TRAIL kill, SENP6 inh, SENP8 block-1, SENP7 block) | SENP8 inh conf 50
Cc1ccc(C2CC(=O)N3CN(Cc4ccco4)CSC3=C2C#N)cc1 (centres undefined)	none
Cc1ccc(C(=O)C(C)OC(=O)CCN=C2NS(=O)(=O)c3ccccc32)cc1 (centres undefined)	SENP8 block-2 46 (no result: PPC-1+TRAIL kill) | SENP8 inh conf inactive
COc1ccc(S(=O)(=O)N2CCC[C@H]2C(=O)N2CCC[C@H]2C(=O)N(C)Cc2ccccc2)cc1C	none (no result: PPC-1+TRAIL kill, SENP6 inh, SENP8 block-1, SENP7 block)
COCC(=O)N1CCN(c2ccc([N+](=O)[O-])cc2)CC1	SENP8 block-2 42 | SENP8 inh conf inactive
COc1cc(OC)cc(C(=O)N2CCN(S(=O)(=O)c3ccc4c(c3)OCCO4)CC2)c1	none (no result: PPC-1+TRAIL kill, SENP6 inh, SENP8 block-1, SENP7 block)
CCOC(=O)CNC(=O)CSc1ccc(-c2nc3ccccc3[nH]2)cn1	none (no result: PPC-1+TRAIL kill)
O=C(NOC(=O)c1ccccc1)c1ccccc1	none
CC1=NN(c2ccc(C)cc2C)C(=O)C1C(c1ccccc1O)C1C(=O)N(c2ccc(C)cc2C)N=C1C (centres undefined)	SENP8 block-2 58 | SENP8 inh conf 57
CCCCCn1c(N)c(C#N)c2nc3ccccc3nc21	none
CC1CCC2C(=O)N(c3ccc(NC4CCN(Cc5ccccc5)CC4)c([N+](=O)[O-])c3)C(=O)C2C1 (centres undefined)	SENP8 block-2 47 | SENP8 inh conf inactive

Screens (PubChem BioAssay)
